Inconclusive results are not listed. The source made the active and inactive calls. Calls follow the shape of the dose curve; as a rule, active = well fitted curve in the direction sought with a large enough effect; inconclusive = small, poorly fitted or top-dose-only effect, or another doubt; inactive = no such curve, though single readings can be large; an effect the other way counts as inactive or inconclusive. *1 amine or outer side, *2 acyl side, *3 side chain or, on linkers, in order; H or OH if unused. Where a SMILES comes first, the peptide text is derived from it. Bridges are numbered along the chain shown (N, C = ends). [ ]: non-standard residue; d: D form. The star is where a group is joined. pTerphenylCO(4''-OnC5H11) = CCCCCOc1ccc(-c2ccc(-c3ccc(C(=O)*)cc3)cc2)cc1; Orn(4R-OH,5R-OH) = O=C([C@H](C[C@@H](O)[C@@H](O)N[*:3])N[*:1])[*:2]; hTyr(3S-OH,4S-OH) = N[C@H](C(=O)O)[C@H](O)[C@@H](O)c1ccc(O)cc1; Pro(3S-OH,4S-Me) = C[C@H]1CN[C@H](C(=O)O)[C@H]1O; Hyp = O=C(O)[C@@H]1C[C@@H](O)CN1

A short description of assay [1]: Confirmatory screen GU Rhodamine qHTS for Zika virus inhibitors qHTS (AID 1347157). Also: potency is read from the fitted curve at half-maximal effect; nearly all actives have a fitted effect of over 70% in size. A digest of the protocol:
(§1)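 Enzyme 25 nM in Tris-HCl pH 8.0 + 0.01% Tween 20; compounds up to 114 microM, 15 min RT dark; + Rhod110 substrate 1.5 microM; read t0 and 15 min; delta fluorescence → % inhibition → 4-parameter Hill fit.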

Assay [2] has as its system Zika virus NS2B-NS3 protease (unlinked complex). Put plainly: Primary screen GU Rhodamine qHTS for Zika virus inhibitors: Unlinked NS2B-NS3 protease assay (AID 1347159). Also: nearly all actives have a fitted effect of over 60% in size. Also: potency is read from the fitted curve at half-maximal effect. A digest of the protocol:
as §1
Background: In qHTS, concentration-response curves come from the screen itself.

Assay [3] relates to Zika virus NS2B-NS3 protease (linked construct). Put plainly: Primary screen NINDS Rhodamine qHTS for Zika virus inhibitors (AID 1347160). Also: nearly all actives have a fitted effect of over 55% in size. Also: potency is read from the fitted curve at half-maximal effect. The gist of the method: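 Enzyme (25 nM, linked NS2B-NS3) was preincubated 15 min with compound in 10 mM Tris-HCl pH 8.0, 0.01% Tween 20. Rhodamine110 substrate (1.5 microM) was then added and fluorescence read at start and after 15 min.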

The nature of assay [4]: Confirmatory screen NINDS Rhodamine qHTS for Zika virus inhibitors (AID 1347161). Also: potency is read from the fitted curve at half-maximal effect; nearly all actives have a fitted effect of over 60% in size. A digest of the protocol:
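Each compound, titrated, sat 15 min with 25 nM linked protease before 1.5 microM Rhodamine110 substrate went in. Fluorescence gain over the next 15 min, in pH 8.0 Tris with Tween 20, gave Hill-fitted curves.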

Assay [5] deals with Zika virus NS2B-NS3 protease (linked construct). Description: 384 well plate NINDS Rhodamine confirmatory qHTS for Zika virus inhibitors (AID 1347164).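 Also: fluorescence from protease cleavage of Ac-LKRR-rhodamine 110 substrate; potency is read from the fitted curve at half-maximal effect; nearly all actives have a fitted effect of over 65% in size.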 A digest of the protocol:
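Linked NS2B-NS3 protease (final 5, 30 or 60 nM) preincubated ~15 minutes with compounds, then 10 microM Ac-LKRR-Rhodamine 110 added. Fluorescence (485/538 nm) read after 25 minutes at room temperature, normalized to no-enzyme and no-inhibitor controls.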

Assay [6] is described as follows: Vero cells viability qHTS for Zika virus inhibitors (AID 1347167). The gist of the method:
(§2)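 To flag cytotoxic protease inhibitors, viability is measured by ATP-dependent luminescence (CellTiter Glo) after cells attached overnight receive compound for 24 to 48 hours in DMEM with 4% FBS.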

Assay [7] in a line: HepG2 cells viability qHTS for Zika virus inhibitors (AID 1347168). A digest of the protocol: as §2
The nature of assay [8]: ZIKV-mCherry secondary qHTS for Zika virus inhibitors (AID 1347158). Also: potency is read from the fitted curve at half-maximal effect. The gist of the method: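 Read-out is percent infection: mCherry-positive Vero cells (nuclear-proximal intensity >450 RFU, 3 SD above negative controls) counted by high-content imaging of Hoechst-stained, PFA-fixed wells after 48-72 h with ZIKV-mCherry at MOI 1 and compound.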
Assay [9] has as its system Zika virus NS2B-NS3 protease. Description: Primary screen GU AMC qHTS for Zika virus inhibitors (AID 1347154). Also: nearly all actives have a fitted effect of over 70% in size. The gist of the method: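 Unlinked Zika NS2B hydrophilic domain/NS3 protease domain noncovalent complex (25 nM final) in 10 mM Tris-HCl pH 8.0, 0.01% Tween 20, with AMC peptide substrate. Fluorescence (ex 340, em 450 nm) change over 15 min, room temperature; percent inhibition fitted to 4-parameter Hill equation.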

For `COc1ccc(-c2ccccc2)cc1NS(=O)(=O)c1cc(Cl)cc(Cl)c1O`, the Potency is 1.21 µM (active) in [1]; 1.41 µM (active) in assay [2]; 1.58 µM (active) in assay [3]; 1.71 µM (active) in assay [4]; 4.47 µM (active) in assay [5]. Besides, the outcome in [6] and in assay [7] was inactive.
As to `O=C(O)c1ccc(S(=O)(=O)N(Cc2ccc(OC(F)(F)F)cc2)c2ncc(C(F)(F)F)cc2Cl)cc1`, the Potency was 3.93 µM (active) in assay [1], 4.47 µM (active) in [2], 4.47 µM (active) in assay [3] and 3.93 µM (active) in assay [4]. For the same molecule, the result in assay [6] and in assay [7] was inactive.
`Oc1cccc(-c2c3nc(c(-c4cccc(O)c4)c4ccc([nH]4)c(-c4cccc(O)c4)c4nc(c(-c5cccc(O)c5)c5ccc2[nH]5)CC4)C=C3)c1`: the Potency was 22.4 µM (active) in [1] and 20 µM (active) in [4]. For the same molecule, in assay [8], the Potency entry is “inactive”.
Regarding `CCC/C=C/c1cc2c(C=O)c(O)c(CC=C(C)C)cc2o1`, in assay [2], the Potency was 7.94 µM (active).
On the same count and under the same terms, with `O=C(NO)c1ccc(CC(=O)N(CCO)c2ccccc2)cc1` the entry was “inactive”.
In the case of `O=S(=O)(c1ccccc1)N(CC(F)(F)F)c1ccc(C(O)(C(F)(F)F)C(F)(F)F)cc1`, the Potency result in assay [9] and in [3] was “inactive” throughout.
As to `CCc1ccccc1OC[C@@H](O)CN[C@H]1CCCc2ccccc21`, the Potency entry in assay [9], in assay [2] and in assay [3] was “inactive” in each case.
Regarding `O=C(Nc1ccc(/C=C/c2ccc(NC(=O)c3cc(S(=O)(=O)O)c4cccnc4c3O)cc2S(=O)(=O)O)c(S(=O)(=O)O)c1)c1cc(S(=O)(=O)O)c2cccnc2c1O`, the results for the Potency in [1], in assay [4] and in [5] were 2.82 µM (active), 2.51 µM (active) and 15.8 µM (active), respectively. Also, the Potency entry in assay [8] is “inactive”.
`N#Cc1ccc(N2N=C3c4ccc(C(=O)O)cc4CC[C@@H]3[C@@H]2C2CCCC2)cc1Cl`: the Potency in [1] was 2.21 µM (active); in [8], 2.51 µM (active); in assay [2], 1.41 µM (active); in assay [3], 2 µM (active); in assay [4], 1.75 µM (active); in assay [5] it was 4.47 µM (active). For the same molecule, the result in assay [6] and in [7] was inactive.
As for `CC#C[C@@H](CC(=O)O)c1ccc(OCc2cccc(-c3ccc(C(F)(F)F)cc3)c2)cc1`, the Potency in assay [1] is 0.698 µM (active); in assay [3], 1.58 µM (active); in assay [4] it was 0.987 µM (active); in assay [5], 5.62 µM (active). Besides, the outcome in assay [6] and in [7] was inactive.
On to `Cc1cc(CS(=O)(=O)c2ccccc2)cc(OCc2ccc(CN3CCCC3CO)cc2)c1` (centres undefined), for which the Potency result in assay [2] and in assay [3] was “inactive” throughout.
As for `CC(=O)NC(C)c1cnc(-c2cnc(Oc3ccc(OC(C)C)cc3)s2)s1` (centres undefined), the Potency entry in [2] and in assay [3] was “inactive” each time.
As to `CN1CCN(C(=O)CN[C@@H]2C[C@H]2c2ccc(OCc3ccccc3)cc2)CC1`, the Potency entry in assay [2] and in assay [3] was “inactive” throughout.
Turning to `COc1ccc(NC(=O)C2C[C@H](C)CC[C@H]2C(C)C)cc1` (some centres undefined), the Potency entry in assay [2] and in [3] was “inactive” throughout.
In the case of `O=C(NCCCNc1nc(Nc2cccc(CN3CCOCC3)c2)ncc1C1CC1)C1CCC1`, the Potency result in assay [2] and in [3] was “inactive” in each case.
As to `CCNC1(C(N)=O)CN(c2nc(C)nc3c(-c4ccc(Cl)cc4)c(-c4ccccc4Cl)nn23)C1`, the Potency entry in assay [2] was “inactive”.
Regarding `C=C[C@@]1(C)C=C2C(=O)C(O)=C3[C@](C)(C(=O)O)CC[C@@H]4C[C@]34[C@]2(O)C(=O)C1`, the Potency result in [2] and in assay [3] was “inactive” each time.
Consider `C/C=C/C=C/c1cc2c(C=O)c(O)c(CC=C(C)C)cc2o1`, for which the results for the Potency in [2] and in assay [3] were 12.6 µM (active) and 17.8 µM (active), respectively.
Taken in the same sequence, the figures for `CC(C)Oc1ccc(-c2cnc3c(-c4ccnc5ccccc45)cnn3c2)cc1` were “inactive” and “inactive”.
Turning to `CC(OC1OCCN(Cc2n[nH]c(=O)[nH]2)C1c1ccc(F)cc1)c1cc(C(F)(F)F)cc(C(F)(F)F)c1` (centres undefined), the Potency in [2] is 44.7 µM (active).
With `C=C1C(=O)O[C@@H]2[C@H]3C(C)=CC(=O)C3=C(C)[C@@H](OC(=O)/C(C)=C\C)[C@H](O)[C@@H]12`, the Potency result in assay [2] and in assay [3] was “inactive” throughout.
For `CCCn1ncc(CN2CCCC(C(=O)c3cccc(OC(C)C)c3)C2)c1C` (centres undefined), the Potency entry in [2] and in [3] was “inactive” in each case.
As for `C=C1C(=O)OC2C(OC(=O)C=C(C)C)C(C)=C3C(=O)C=C(C)C3C(O)C12` (centres undefined), the Potency result in assay [2] and in assay [3] was “inactive” in each case.
With `CN1CCN(C2=Nc3ccccc3Nc3ccc(OS(=O)(=O)C(F)(F)F)cc32)CC1`, the Potency entry in assay [2] and in assay [3] was “inactive” in each case.
For `Fc1ccc(-n2cc(CCCCN3CCC4(CC3)OCc3ccccc34)c3ccccc32)cc1`, in assay [2], the Potency entry was “inactive”.
Turning to `NC(=O)c1ccccc1Nc1ccnc(Nc2cccc(O)c2)n1`, the Potency result in assay [2] and in assay [3] was “inactive” in each case.
With `C=CC1(C)CC(O)C(C(=C)C(=O)OC)C(O)C1C(=C)CO` (centres undefined), the Potency result in [2] and in assay [3] was “inactive” each time.
As for `O=C(NCCO)c1cccc(-c2cc(Nc3ccc(OC(F)(F)F)cc3)ncn2)c1`, the Potency result in assay [2] and in [3] was “inactive” each time.
As for `CCc1c[nH]c2ncnc(N3CC[C@](N)(CNC(=O)c4ccc(F)cc4F)C3)c12`, the Potency result in [2] and in assay [3] was “inactive” each time.
Turning to `C=C(C=O)[C@]1(O)C[C@@]2(C)C(=CC1=O)C=C[C@H](OC(=O)/C=C/C=C/[C@H](C)CC)[C@@H]2C`, the Potency in assay [2] is 8.91 µM (active).
Regarding `Cn1ncnc1[C@@H]1c2n[nH]c(=O)c3cc(F)cc(c23)N[C@H]1c1ccc(F)cc1`, the Potency result in [2] and in assay [3] was “inactive” throughout.
`CC1OC2OC(=O)C3(C)CC4C5(CO5)C5=CC(=O)OC(C)(C)C5=CC(=O)C4(C)C(C1=O)C23` (centres undefined): in [2], the Potency is 15.8 µM (active).
For `COC(C)(C)CCn1nc(Nc2c(C)cccc2C)c2cnc(Nc3ccc(OCCN4CCCC4)c(F)c3)nc21`, the Potency entry in [2] and in [3] was “inactive” each time.
Consider `CC1CCCC(O)CC(=O)c2c(O)cc(O)cc2CC(=O)O1` (centres undefined), for which the Potency result in assay [2] and in assay [3] was “inactive” in each case.
As for `C=C1CC(=O)C2OC2(C)CC2OC(=O)C(=C)C2C(O)C1OC(=O)/C(C)=C\C` (centres undefined), the Potency result in assay [2] and in [3] was “inactive” in each case.
Take `CCOc1cc(C(C)(C)C)ccc1C1=NC(C)(c2ccc(Cl)cc2)C(C)(c2ccc(Cl)cc2)N1C(=O)N1CCN(CCCS(C)(=O)=O)CC1` (centres undefined): the Potency entry in assay [2] was “inactive”.
Regarding `CCCCCOc1ccc(-c2ccc(-c3ccc(C(=O)N[C@H]4C[C@@H](O)[C@@H](O)NC(=O)[C@@H]5[C@@H](O)[C@@H](C)CN5C(=O)[C@H]([C@@H](C)O)NC(=O)[C@H]([C@H](O)[C@@H](O)c5ccc(O)cc5)NC(=O)[C@@H]5C[C@@H](O)CN5C(=O)[C@H]([C@@H](C)O)NC4=O)cc3)cc2)cc1` ({pTerphenylCO(4''-OnC5H11)}-[Orn(4R-OH,5R-OH)]T[Hyp][hTyr(3S-OH,4S-OH)]T[Pro(3S-OH,4S-Me)]; lactam 1-C), the Potency in assay [2] was 31.6 µM (active). Further, in [3], the Potency result was “inactive”.

The values are drawn from PubChem BioAssay (NCATS).
